The source made the active and inactive calls.

Assay [1] deals with Plasmodium falciparum Sir2 (PF13_0152, Sir2A). The experiment in a line: Plasmodium falciparum Sir2A binding compounds – biochemical, small-molecule microarray, 635 nm fluorescence, primary screen (AID 1098).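 Further: score merges spot fluorescence intensity with its signal-to-noise ratio.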 The note with it: fluorescence 635 nm, higher = more signal.
The nature of assay [2]: probe aDKK1 binding to arrayed compounds – biochemical, biotinylated probe, 635/667 nm fluorescence, primary screen (AID 1099).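 Further: score merges 667nm spot fluorescence with signal to noise across triplicate slides; reference of the scale not given here.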 The note with it: small-molecule microarray, higher = more signal.
Assay [3] in a line: probe aCHRDL2 binding to arrayed compounds – biochemical, biotinylated probe, 635/667 nm fluorescence, primary screen (AID 1100). The conditions noted are these: small-molecule microarray, higher = more signal.
Assay [4] in a line: change in splice reporter luminescence, either direction, cell-based, HEK293, spliceosome inhibition project, primary screen (AID 1101).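 Further: HEK293 cells carrying a splicing-competent luciferase reporter gene; test concentration not given here.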 The conditions noted are these: HEK293 splicing luciferase reporter, 24 h, higher = more signal, called active from +8 up or from −8 down. A general note: A reporter such as luciferase makes a cellular process visible.
Assay [5] concerns the target Fibroblast growth factor 10 (Homo sapiens) (UniProt O15520). In words: compounds binding fibroblast growth factor 10 – biochemical, small-molecule microarray, 635 nm fluorescence, primary screen (AID 1102). The note with it: FGF10 binding, fluorescence 635 nm, higher = more signal.
In assay [6] the test system is glycogen synthase kinase-3 (GSK3A per assay name; protocol says GSK3B). In words: compounds binding glycogen synthase kinase-3 – biochemical, small-molecule microarray, 635 nm fluorescence, GSK3A, primary screen (AID 1103). Further: the record names both GSK3A and GSK3B. The note with it: fluorescence 635 nm, higher = more signal.
Assay [7] deals with Epidermal growth factor receptor (Homo sapiens) (UniProt P00533). In words: compounds binding epidermal growth factor receptor – biochemical, small-molecule microarray, 635 nm fluorescence, primary screen (AID 1104).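 Further: score merges 667 nm emission intensity with spot signal to noise over triplicate slides.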 The conditions noted are these: EGFR binding, higher = more signal.
The target in assay [8] is Follistatin-related protein 3 (Homo sapiens) (UniProt O95633). In words: compounds binding follistatin-related protein 3 – biochemical, small-molecule microarray, 635 nm fluorescence, primary screen (AID 1105).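 Further: score merges emission near 667 nm and signal to noise per printed spot across three slides.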 The conditions noted are these: FSTL3 binding, higher = more signal.
In assay [9] the target is Dickkopf-related protein 1 (Homo sapiens) (UniProt O94907). In words: small molecules binding DKK1 protein – biochemical, small-molecule microarray, 635 nm fluorescence scan, primary screen (AID 1106).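 Further: score merges emission near 667 nm with signal to noise over three replicate slides.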 The note with it: higher = more signal.
For assay [10], the system named is Inhibin beta A chain (activin A). The experiment in a line: small molecules binding activin A – biochemical, small-molecule microarray, 635 nm fluorescence scan, primary screen (AID 1107).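 Further: mouse activin A protein probed at 4.33 µg/mL on printed slides; score merges bound-protein fluorescence near 667 nm with spot signal-to-noise.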 The note with it: INHBA, higher = more signal.

Fibroblast growth factor 10 (Homo sapiens), sequence (O15520 whole entry, looked up): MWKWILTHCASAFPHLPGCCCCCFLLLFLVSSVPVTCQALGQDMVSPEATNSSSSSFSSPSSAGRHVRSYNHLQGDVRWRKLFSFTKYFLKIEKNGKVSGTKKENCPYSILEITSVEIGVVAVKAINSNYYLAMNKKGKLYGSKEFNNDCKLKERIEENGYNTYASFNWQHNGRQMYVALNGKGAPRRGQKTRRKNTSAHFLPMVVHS
Epidermal growth factor receptor (Homo sapiens), sequence (P00533 whole entry, looked up): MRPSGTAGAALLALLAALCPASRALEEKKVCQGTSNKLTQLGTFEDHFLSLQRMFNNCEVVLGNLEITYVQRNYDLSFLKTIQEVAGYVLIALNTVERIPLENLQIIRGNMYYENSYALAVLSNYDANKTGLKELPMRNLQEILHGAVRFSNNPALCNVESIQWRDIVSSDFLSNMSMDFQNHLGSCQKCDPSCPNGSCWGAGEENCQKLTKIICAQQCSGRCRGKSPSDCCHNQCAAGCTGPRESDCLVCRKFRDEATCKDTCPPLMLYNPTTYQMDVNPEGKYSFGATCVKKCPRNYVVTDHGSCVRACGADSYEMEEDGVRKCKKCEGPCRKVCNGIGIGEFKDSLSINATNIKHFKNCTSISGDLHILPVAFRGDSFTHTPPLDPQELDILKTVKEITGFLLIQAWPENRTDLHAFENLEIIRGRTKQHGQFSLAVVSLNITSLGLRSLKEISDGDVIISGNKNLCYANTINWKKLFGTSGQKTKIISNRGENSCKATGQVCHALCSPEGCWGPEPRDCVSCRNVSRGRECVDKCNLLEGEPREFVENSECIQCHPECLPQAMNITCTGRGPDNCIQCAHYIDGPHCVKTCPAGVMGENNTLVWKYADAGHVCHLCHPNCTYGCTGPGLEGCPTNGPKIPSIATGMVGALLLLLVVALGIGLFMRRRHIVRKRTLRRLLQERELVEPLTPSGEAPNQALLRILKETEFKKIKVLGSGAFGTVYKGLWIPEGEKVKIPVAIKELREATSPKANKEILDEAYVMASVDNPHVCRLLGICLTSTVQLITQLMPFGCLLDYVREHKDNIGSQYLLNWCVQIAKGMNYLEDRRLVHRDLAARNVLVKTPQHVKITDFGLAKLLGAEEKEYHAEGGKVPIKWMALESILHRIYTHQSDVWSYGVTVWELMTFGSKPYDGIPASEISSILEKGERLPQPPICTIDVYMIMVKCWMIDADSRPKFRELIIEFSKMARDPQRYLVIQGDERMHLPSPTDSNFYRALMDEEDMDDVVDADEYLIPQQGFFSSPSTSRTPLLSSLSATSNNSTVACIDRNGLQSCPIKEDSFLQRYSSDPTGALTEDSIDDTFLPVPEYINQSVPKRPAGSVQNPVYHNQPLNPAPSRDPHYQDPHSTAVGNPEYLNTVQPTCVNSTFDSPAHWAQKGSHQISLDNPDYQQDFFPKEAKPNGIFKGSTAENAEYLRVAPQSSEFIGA
Follistatin-related protein 3 (Homo sapiens), sequence (O95633 whole entry, looked up): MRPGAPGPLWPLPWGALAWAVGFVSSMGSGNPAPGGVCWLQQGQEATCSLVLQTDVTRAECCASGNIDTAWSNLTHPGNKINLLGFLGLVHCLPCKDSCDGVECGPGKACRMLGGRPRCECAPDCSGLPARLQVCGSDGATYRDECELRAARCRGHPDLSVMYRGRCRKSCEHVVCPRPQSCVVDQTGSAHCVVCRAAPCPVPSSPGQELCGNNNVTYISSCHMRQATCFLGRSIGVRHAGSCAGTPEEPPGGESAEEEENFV
Dickkopf-related protein 1 (Homo sapiens), sequence (O94907 whole entry, looked up): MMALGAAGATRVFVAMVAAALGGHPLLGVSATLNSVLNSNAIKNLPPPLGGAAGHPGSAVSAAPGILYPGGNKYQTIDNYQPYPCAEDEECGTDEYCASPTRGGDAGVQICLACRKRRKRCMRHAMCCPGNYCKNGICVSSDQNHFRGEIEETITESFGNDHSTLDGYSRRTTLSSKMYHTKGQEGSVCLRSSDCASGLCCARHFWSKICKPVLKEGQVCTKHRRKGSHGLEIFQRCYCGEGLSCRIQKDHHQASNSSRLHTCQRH

Turning to `O=C1C[C@@H](O)[C@@H](O)[C@@H]2[C@@H]3C(=O)N(Cc4ccccc4)C(=O)[C@@H]3CC[C@@H]12`, the composite z-score in assay [1] was 0.463; in assay [2], -0.222; in assay [3] it was -0.47; in assay [5], 0.807; in assay [6], 0.863; in assay [7], 0.506. The composite z-score was 0.888 in assay [8], 0.59 in assay [9] and 0.11 in assay [10]. In addition, the z-score in assay [4] is 0.859 (inactive).

With `CCOC(=O)[C@H](CC(C)C)NC(=O)CCC1CC(OC(=O)NCc2cccc3ccccc23)CC2(CCCC(COC(=O)NCCC(C)C)O2)O1` (stereo not given in full), the composite z-score in assay [1] was 1.49; in assay [2], -0.203; in [3], -0.196; in assay [5], 0.335; in assay [6], -0.229; in assay [7], 0.59. Besides, the composite z-score in [8] amounted to 0.728; in assay [9], 0.418; in assay [10] it was 0.203. Also, the z-score in [4] is -2.95 (inactive).

As to `COC(=O)CC=C[C@@H](C)[C@@H](C=NO[C@H](C)c1cn([C@H](CO)Cc2ccccc2)nn1)NS(=O)(=O)c1ccc(C)cc1`, the composite z-score was 0.182 in assay [1]; 0.0644 in [2]; -0.0281 in assay [3]; 0.532 in assay [5]; 0.0796 in assay [6]; 0.264 in assay [7]. The composite z-score in [8] was 0.226; in assay [9], 0.0568; in assay [10], -0.119. In [4], the z-score is 0.0956 (inactive).

On to `CO[C@@H]1C=CCC(=O)N2CCC[C@H]2C(=O)OC[C@@H](C)C(=O)OC[C@H]1C`, for which the composite z-score was 1.1 in [1]; -0.21 in assay [2]; -0.822 in assay [3]; 0.441 in [5]; 0.484 in [6]; 0.521 in [7]. Further, the results for the composite z-score in [8], in assay [9] and in [10] were 1.44, 1.43 and 0.163, respectively. Moreover, the z-score in [4] was -0.497 (inactive).

As to `Cc1cc2c(c(=O)o1)[C@@H](O)[C@H]1O[C@H]1C2=O`, the composite z-score in assay [1] was 0.338; in assay [2] it was -0.145; in assay [3], -0.699; in assay [5], 0.436; in assay [6], 0.231; in [7], 0.287. Also, the figures for the composite z-score in assay [8], in [9] and in assay [10] were 0.522, 0.585 and 0.0545, respectively. Also, the z-score in assay [4] is -0.533 (inactive).

On to `C[C@H]1CC[C@H]2C(=O)O[C@H](COc3ccc(C(C)(C)C)cc3)CN2[C@@H]1c1ccc(Br)cc1`, for which the composite z-score is 0.926 in [1]; -0.143 in [2]; -0.0663 in [3]; 0.0311 in [5]; 0.102 in assay [6]; -0.0022 in assay [7]. Besides, the composite z-score was -0.156 in assay [8], -0.189 in [9] and 0.0563 in [10]. In addition, the z-score in assay [4] is 0.134 (inactive).

Regarding `Cc1ccc(S(=O)(=O)OC[C@H]2CN3[C@H](c4ccc(Br)cc4)[C@@H](C)CC[C@H]3C(=O)O2)cc1`, the composite z-score in assay [1] was 0.579; in assay [2] it was -0.285; in assay [3], -0.207; in assay [5] it was 0.725; in [6], -0.204; in assay [7], -0.0807. The composite z-score in assay [8] is -0.0668; in [9], 0.459; in assay [10], 0.355. In addition, the z-score in [4] was -0.649 (inactive).

As for `CCOC(=O)[C@H](CC(C)C)NC(=O)CCC1CC(OC(=O)NCCc2ccc(F)cc2)CC2(CCCC(COC(=O)NCCc3ccc(Cl)cc3)O2)O1` (stereo not given in full), the composite z-score in assay [1] was 0.654; in [2] it was -0.26; in assay [3], -0.681; in [5], 0.675; in assay [6], 0.46; in assay [7], 0.517. Further, the composite z-score in [8] is 0.79; in assay [9] it was 0.483; in assay [10], -1.71. Further, the z-score in assay [4] was 0.0483 (inactive).

With `CC1O[C@H]2C3=C(C(=O)[C@@H]4O[C@@H]4[C@H]3O)[C@@H]1C1[C@@H](C)OC=C3[C@H](O)C4O[C@@H]4C(=NOCc4ccccc4)[C@]312` (stereo not given in full), the composite z-score was 0.0395 in assay [1]; -0.129 in assay [2]; -0.326 in [3]; 0.0791 in assay [5]; -0.14 in assay [6]; 0.191 in [7]. Besides, the composite z-score in assay [8] was -0.3; in assay [9] it was 0.155; in [10], 0.121. Moreover, the z-score in assay [4] was -0.469 (inactive).

With `O=C1CCCC(C2=CCCCC2=O)C1` (stereo not given), the composite z-score is -0.153 in assay [1]; -0.356 in [2]; -0.766 in assay [3]; 0.466 in assay [5]; 0.555 in assay [6]; 0.612 in [7]. Also, the composite z-score in [8] turned out to be 0.668; in assay [9], 0.923; in assay [10] it was 1.5. The z-score in assay [4] was 0.378 (inactive).

Turning to `C#CCCCON=C1C[C@@H](O)[C@@H](O)[C@@H]2[C@@H]3C(=O)N(c4ccc(F)cc4F)C(=O)[C@@H]3CC[C@@H]12`, the composite z-score in assay [1] was 0.191; in assay [2], -0.19; in [3] it was -0.71; in assay [5] it was -0.0402; in assay [6], 0.225; in assay [7], 0.259. In addition, the composite z-score was 0.218 in [8], 0.302 in assay [9] and -0.263 in [10]. Further, the z-score in assay [4] is 0.0714 (inactive).

For the molecule `CCCCC#C[C@@H]1C=C[C@H](OC(C)=O)[C@@H](COC(C)=O)O1`, the composite z-score in [1] is 0.483; in assay [2], -0.228; in assay [3] it was -0.595; in assay [5], 0.46; in assay [6], 0.244; in [7], 0.137. Also, the composite z-score in assay [8] was 0.44; in [9], 0.124; in assay [10], 0.589. The z-score in [4] is 1.07 (inactive).

For `CO[C@H]1COC(=O)[C@@H](C)COC(=O)[C@H](C)NC(=O)CC=C[C@H]1C`, the composite z-score was 0.473 in assay [1]; -0.537 in [2]; -1.73 in assay [3]; 0.577 in assay [5]; 0.732 in [6]; 0.785 in assay [7]. In addition, the composite z-score in [8] was 1.54; in [9] it was 1.32; in [10], 1.13. In addition, in [4], the z-score was -0.0731 (inactive).

Turning to `CC(=O)OC[C@H]1O[C@@H](ON=C(C)CCN2CCCc3nc(C)c(C)cc32)[C@H](OC(C)=O)[C@@H](OC(C)=O)[C@@H]1OC(C)=O`, the composite z-score in assay [1] was 0.541; in assay [2], -0.132; in assay [3], -0.638; in assay [5], 1.03; in assay [6] it was 1.29; in assay [7] it was 0.804. Also, the composite z-score was 1.26 in assay [8], 0.855 in assay [9] and -0.263 in [10]. Further, the z-score in assay [4] is -0.548 (inactive).

With `CC(C)CON=C1C[C@@H](O)[C@@H](O)[C@@H]2[C@@H]3C(=O)N(C4CCCCC4)C(=O)[C@@H]3CC[C@H]12`, the composite z-score in assay [1] is 0.209; in assay [2], 0.0948; in [3], -0.106; in assay [5], 0.74; in [6], 0.842; in assay [7], 0.362. For the same molecule, the composite z-score in [8] is 0.611; in assay [9], 0.544; in [10], -0.312. The z-score in [4] is 0.00397 (inactive).

For the origin of these results see PubChem BioAssay.
